# tim10-1 inh = growth inhibitors of tim10-1 mutant yeast, primary screen, luminescence, uHTS; AID 463190, 2010; 330,000 tested, 2.2% active; inhibition, % at 20 µM; S. cerevisiae tim10-1 ts strain growth, BacTiter-Glo, 24 h;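 active = inhibition of at least 40%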;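 also: mutant grown at 25 °C; 0% = DMSO wells with yeast and 100% = wells holding no yeast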
# tim23-1 inh = growth inhibitors of tim23-1 mutant yeast, primary screen, luminescence, uHTS; S. cerevisiae tim23-1 growth, BacTiter-Glo luminescence, 24 h; inhibition, % at 20 µM; 330,000 tested, 1.3% active;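 active = growth inhibition of the mutant yeast at or above 50%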;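 also: temperature-sensitive mutant grown at 25 °C; plate controls were DMSO-treated mutant yeast for no effect and medium wells lacking yeast for full effect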
# PfHsp90 set2 = growth inhibition of PfHsp90-expressing yeast, primary screen, antimalarial PfHsp90 inhibitor project, S. cerevisiae, BacTiter-Glo luminescence, single point, set 2. inhibition, % at 9.4 µM. BacTiter-Glo ATP, 48 h; yeast lacking PDR1 and PDR3 efflux regulators. 310,000 tested, 0.32% active;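 active = every replicate shows inhibition above about 80%, whatever the replicate mean, limit read from the data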;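 also: 0% = DMSO neutral controls and 100% = 20 µM radicicol positive controls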
# TIM10 inh = growth inhibitors of isogenic TIM10 control yeast, primary screen, counter-screen for tim10-1 yeast inhibitor project, luminescence, uHTS; S. cerevisiae TIM10 strain growth, BacTiter-Glo luminescence, 24 h; inhibition, % at 10 µM; 330,000 tested, 1.4% active;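 active = inhibition of 40% or more at the single tested concentration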;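 also: wild-type TIM10 isogenic control strain grown at permissive 25 °C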
# SKKanGAS inh = S. pyogenes SKKanGAS growth inhibitors in kanamycin, primary screen, streptokinase expression inhibitor project, SKKanGAS strain, BacTiter-Glo luminescence; 6 h; 300,000 tested, 1.3% active; AID 1662, 2009; inhibition, % at 7.5 µM;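 active = mean replicate score, as percent of positive control median, at least 50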;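 also: strain carries kanamycin resistance gene driven by streptokinase promoter and grows in 40 µg/ml kanamycin; loss of luminescence reflects streptokinase promoter inhibition or plain growth inhibition; 0% = median of DMSO wells and 100% = positive control at its reference dose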
# NLRP3 yeast inh = NALP3 inflammasome inhibitors in reconstituted yeast, primary screen, luminescence, uHTS; inhibition, % at 10 µM; Yeast reconstituted NLRP3/ASC/caspase-1, beta-gal luminescence, 24 h; 330,000 tested, 0.39% active;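 active = inhibition of 50% or more; inactive = inhibition below 50%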;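 also: plate controls were induced DMSO wells for no effect and uninduced yeast grown without galactose for full effect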
# NALP3 confirm = NALP3 inhibitors retested in yeast, confirmation, luminescence, single concentration; 1,300 tested, 81% active; inhibition, % at 10 µM; shares compounds with NLRP3 yeast inh; AID 435006, 2010; yeast expressing human NALP3; in the data active = inhibition above about 48%
# Casp1-ASC yeast = CASP1-PYCARD signaling inhibition in yeast, confirmatory test, counterassay for NLRP3 inhibitor program, one-dose; shares compounds with NLRP3 yeast inh; yeast expressing Caspase-1-ASC, luminescence counter screen; inhibition, % at 10 µM; 1,000 tested, 66% active; AID 488784, 2010
# NALP3 retest = NALP3 inhibitors in yeast, repeat test, confirmation, luminescence, single concentration, retest; shares compounds with NLRP3 yeast inh; yeast expressing human NALP3, luminescence read-out; inhibition, % at 10 µM; 1,000 tested, 53% active; AID 488794, 2010
# tim10-1 confirm = growth inhibitors of tim10-1 mutant yeast, confirmation, single concentration, luminescence, S. cerevisiae; shares compounds with tim10-1 inh; S. cerevisiae tim10-1 ts strain growth, BacTiter-Glo, 24 h; inhibition, % at 20 µM; 7,400 tested, 56% active;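 active = inhibition of yeast growth at or above a set limit in either of two repeat tests at 20 µM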;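 also: tim10-1 mutant grown at permissive 25 °C to find synthetic lethal compounds; 0% = DMSO yeast wells and 100% = medium wells without yeast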
# TIM10 conf = growth inhibitors of wild-type TIM10 yeast, confirmation, counter-screen for tim10-1 synthetic lethality project, single concentration, luminescence, S. cerevisiae; shares compounds with TIM10 inh; S. cerevisiae tim10 strain growth, BacTiter-Glo luminescence, 24 h; inhibition, % at 10 µM; 4,600 tested, 63% active;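 active = inhibition of yeast growth at or above a set limit in either of two replicates at 10 µM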;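 also: this counterscreen used the strain with wild-type TIM10; 0% = yeast with DMSO and 100% = medium wells lacking yeast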
# tim23-1 confirm = tim23-1 mutant yeast growth inhibitors, confirmation, luminescence, single concentration. shares compounds with tim23-1 inh. inhibition, % at 20 µM. 4,400 tested, 83% active. S. cerevisiae tim23-1 growth, BacTiter-Glo luminescence, 24 h;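 active = inhibition above about 39% in either of two replicate wells at 20 µM, limit read from the data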;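 also: temperature-sensitive tim23-1 mutant grown at 25 °C; 0% = DMSO wells with yeast and 100% = medium wells without yeast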
# * = called active by the depositor; u = inconclusive; x = not tested or not shown. Only some compounds are listed: those with a hit (about 4.6% of all), similar ones and a draw of the others. Rule as the data show it, unless noted: active = inhibition above about 50%; inactive = the rest.
SMILES,tim10-1 inh,tim23-1 inh,PfHsp90 set2,TIM10 inh,SKKanGAS inh,NLRP3 yeast inh,NALP3 confirm,Casp1-ASC yeast,NALP3 retest,tim23-1 confirm,others
C[C@H](CO)N1C[C@H](C)[C@@H](CN(C)C(=O)Nc2ccc(C(F)(F)F)cc2)Oc2ccc(NS(=O)(=O)c3cccs3)cc2C1=O,7,-2,-11,10,x,-8,x,x,x,x,
O=C(CN1C(=O)NC2(CCCCCC2)C1=O)c1ccc(F)cc1,-34,-10,-23,-14,-14,17,x,x,x,x,
Cc1ccc(CSCC(=O)Nc2cc(S(=O)(=O)N3CCOCC3)ccc2OCC(F)(F)F)cc1,x,x,-15,x,x,x,x,x,x,x,
CC(=O)c1c(C)[nH]c(C(=O)Nc2nccs2)c1C,11,7,x,4,-11,4,x,x,x,x,
CCOc1cc(/C=C2/C(=O)ON=C2C)ccc1O,11,12,28,-20,4,-7,x,x,x,x,
C=CCSc1n[nH]c(-c2ccc(OCCC)cc2)n1,21,66*,x,46*,-16,57*,73*,56*,48,38*,TIM10 conf=41*
Clc1cccc(-c2nc(-c3ccccn3)no2)c1,17,-6,35,1,12,9,x,x,x,x,
CCn1cc(C(=O)NCCC(=O)NC(C)C)c(=O)c2cc3c(cc21)OCO3,-9,-8,22,4,-2,-2,x,x,x,x,
O=C1CC(Sc2nnc(-c3ccccc3O)o2)C(=O)N1c1ccccc1 (centres undefined),26,38,-37,35,7,17,x,x,x,x,
O=C(NC(=S)NNC(=O)c1ccccc1O)c1cccs1,0,53*,24,51*,90*,59*,78*,70*,56*,66*,TIM10 conf=47*
CCc1cc2c(=O)nc3n(c2s1)Cc1ccccc1/C3=C(/O)c1ccccc1Cl,59*,66*,3,35,26,17,x,x,x,40*,tim10-1 confirm=42*
CN1CCN(S(=O)(=O)c2ccc(SCCOc3ccc(Cl)cc3)nc2)CC1,39,61*,3,65*,x,74*,74*,23,18,39*,TIM10 conf=69*
CC1(C)Cc2c(ccc3ccccc23)C(=O)N1,7,13,u,11,-5,12,x,x,x,x,
COc1cccc(C(c2c(C)[nH]n(-c3ccccc3)c2=O)c2c(C)[nH]n(-c3ccccc3)c2=O)c1OC,52*,63*,-17,32,1,-27,x,x,x,55*,tim10-1 confirm=33*
O=C(Nc1ccccc1N1CCOCC1)c1ccccc1[N+](=O)[O-],16,11,-8,-6,5,1,x,x,x,x,
O=C(NCCCc1ccccc1)c1c(O)nc2sccn2c1=O,36,70*,15,31,5,63*,77*,39,59*,54*,

# Screening results from PubChem BioAssay.
